Here are results for seven compounds from PubChem BioAssay (NCI).

SMILES strings stand for the structures. Compounds without any hit were thinned out: in the full panel of roughly 83,000, 20% have a hit.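 Step 1: grow cells in 96-well plates. Step 2: add test compound at a single concentration. Step 3: incubate 48 h. Step 4: record percent growth.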 Values without a mark were called inactive. Activity calls are given as the source filed them. The calls were made as follows: active = growth percent below 10; inactive = the rest.

Holding throughout (test): NCI-60 one-dose screen, 48 h (100 = growth as untreated, 0 = no growth, -100 = all killed)
For test [1], the system named is SK-MEL-2 melanoma. Particulars: 10 µM unless noted.
Test [2] has as its system EKVX NSCLC. The conditions noted are these: 10 µM unless noted.
For test [3], the system named is SN12C renal. The conditions noted are these: 10 µM unless noted.
The test system of test [4] is UO-31 renal. Particulars: 10 µM unless noted.
Test [5] concerns TK-10 renal. The conditions noted are these: 10 µM unless noted.
Test [6] has as its system ACHN renal. The conditions noted are these: 10 µM unless noted.
In test [7] the test system is A498 renal. The conditions noted are these: 10 µM.
Test [8] deals with HL-60(TB) leukemia. Particulars: 10 µM unless noted.
Test [9] has as its system CCRF-CEM leukemia. The conditions noted are these: 10 µM unless noted.
In test [10] the test system is MOLT-4 leukemia. The conditions noted are these: 10 µM unless noted.
The subject of test [11] is SR leukemia. Particulars: 10 µM unless noted.
Test [12] relates to RPMI-8226 leukemia. Particulars: 10 µM unless noted.
In test [13] the test system is OVCAR-8 ovarian. Particulars: 10 µM unless noted.
Test [14] relates to OVCAR-5 ovarian. Particulars: 10 µM unless noted.
Test [15] has as its system OVCAR-4 ovarian. The conditions noted are these: 10 µM unless noted.
In test [16] the test system is SK-OV-3 ovarian. Particulars: 10 µM unless noted.
The test system of test [17] is IGROV1 ovarian. The conditions noted are these: 10 µM unless noted.
In test [18] the test system is OVCAR-3 ovarian. The conditions noted are these: 10 µM unless noted.
Test [19] has as its system HS 578T breast. Particulars: 10 µM unless noted.

On to `CCOC(=O)[C@@H](C)C[C@H](Cc1ccccc1)NC(=O)c1csc([C@@H](C[C@H](C(C)C)N(C)C(=O)CNC(=O)[C@H]2CCCCN2C)OC(C)=O)n1`, for which the growth in [1] was 28.1%; in test [2], 34.8%; in test [3] it was 36%; in test [4], 39.7%; in test [5] it was 65.7%; in test [6] it was 43.7%. The growth in test [7] was -3.32% (active); in test [8], -32.3% (active); in [9], 5.17% (active); in test [10], 19.7%; in test [11], 7.72% (active); in test [12], 15.4%. Further, the growth in test [13] is 9.59% (active); in test [14], 32.1%; in [15], 46.4%; in test [16] it was 21.9%; in test [17], 33.4%; in [18] it was -17.4% (active). For the same compound, the growth in test [19] is 3.01% (active).
In the case of `Brc1ccc2c(c1)c(-c1nc(-c3c[nH]c4ncccc34)cs1)cn2CCN1CCOCC1`, the growth in test [1] is 80%; in test [2] it was 43.5%; in [3], 71.5%; in [4] it was 35.8%; in test [5], 74.1%; in [6] it was 55.2%. Further, the growth was 88.7% in test [7]; 71% in test [8]; 45.8% in test [9]; 41.3% in test [10]; 59.7% in test [11]; 40.1% in test [12]. Also, the growth is 45.6% in [13]; 76.9% in test [14]; 57.3% in test [15]; 84.8% in test [16]; 29.5% in [17]; 72.9% in test [18]. Besides, the growth in test [19] is 66.8%.
Regarding `CCOC(=O)CCN(C)C1=Nc2ccc(Cl)cc2C(c2ccccc2)=[N+]([O-])C1`, the growth in test [1] is 93.5%; in test [2], 102%; in test [3], 98.5%; in test [4] it was 78.6%; in test [5] it was 91.4%; in [6] it was 110%. Also, the growth in test [7] was 71.8%; in [8] it was 91.3%; in test [9], 99.6%; in test [10] it was 94.1%; in test [11], 85.8%; in test [12], 106%. Also, the growth was 101% in test [13]; 109% in test [14]; 99.4% in [15]; 106% in test [16]; 107% in test [17]; 110% in test [18]. Further, the growth in [19] is 96%.
Take `Cn1cc(-c2csc(-c3cn(CCCCN4CCCCC4)c4ccccc34)n2)c2cccnc21`: the growth in [1] is 37.9%; in test [2], 69.9%; in [3] it was 81.8%; in test [4] it was -77.8% (active); in test [5], 50.2%; in test [6] it was -96.4% (active). The growth in [7] is 81%; in test [8], -62.3% (active); in test [9], -11% (active); in test [10], -55% (active); in test [11] it was -49.5% (active); in test [12], -31.1% (active). The growth in test [13] is -58.8% (active); in test [14], 96.8%; in [15], 82.3%; in test [16], 87.6%; in test [17] it was 70.6%; in test [18], -75.2% (active). Besides, in test [19], the growth is 61%.
`Nc1ccc(Cl)cc1`: the growth in test [1] is 95.7%; in test [2], 95.7%; in test [3], 95.3%; in [4], 94.9%; in [5] it was 92.3%; in test [6] it was 108%. The growth in test [7] was 103%; in [8] it was 95%; in test [9], 98.2%; in [10] it was 94.3%; in test [11], 102%; in test [12] it was 98.9%. In addition, the growth in test [13] is 97.4%; in test [14], 100%; in [15], 106%; in test [16], 92%; in test [17], 105%; in [18], 112%. In addition, the growth in test [19] was 98.9%.
As to `O=C1CNC(c2ccccc2)c2cc(Cl)ccc2N1` (stereo not drawn), the growth was 95.5% in [1]; 104% in test [2]; 97.6% in test [3]; 80.4% in test [4]; 93.2% in [5]; 109% in test [6]. In addition, the growth in test [7] was 97.5%; in test [8] it was 97.5%; in test [9] it was 94.2%; in test [10] it was 93.5%; in [11], 88.8%; in test [12], 109%. The growth was 99.7% in [13]; 113% in [14]; 112% in test [15]; 98.2% in [16]; 100% in test [17]; 98% in test [18]. The growth in [19] was 109%.
Take `CN(C)C(=O)Oc1ccccc1-c1ccccc1`: the growth is 102% in test [1]; 101% in test [2]; 102% in test [3]; 86.3% in test [4]; 109% in test [5]; 104% in test [6]. Further, the growth in test [7] is 115%; in test [8], 99.7%; in test [9], 96.9%; in [10] it was 89.9%; in [11], 103%; in test [12], 104%. The growth in test [13] was 100%; in test [14] it was 109%; in test [15], 128%; in test [16], 100%; in test [17], 113%; in [18] it was 108%. Besides, the growth in test [19] was 113%.
